Consider ten compounds from PubChem BioAssay (Tox21).

For assay [1], the target named is Thyrotropin-releasing hormone receptor (Homo sapiens) (UniProt P34981). The experiment in a line: qHTS assay to identify small molecule agonists of the thyrotropin-releasing hormone receptor (TRHR) signaling pathway (AID 1346891; calls by dose curve; further: series mostly up to about 58 µM). In a few lines:
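TRHR-expressing HEK293 cells were plated 18 h at 37 °C/5% CO2, loaded with calcium dye 2 h at 37 °C, then given compound in DMSO; fluorescence was read kinetically for 3 min at 1 s intervals.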
For orientation: Quantitative high-throughput screening tests each substance at several concentrations.

Assay [2] can be described thus: Human pregnane X receptor (PXR) small molecule agonists, qHTS cell viability counter screen (AID 1346977). Further: nearly all actives have a fitted effect of over 50% in size. In a few lines:
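PXR-Luc HepG2 cells in medium with 5% charcoal-stripped FBS were pre-incubated 5hr, then exposed to compounds for 24hr at 37C. Viability was read in the same wells by CellTiter-Fluor fluorescence, reagent added after 23hr with a 1hr incubation.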

A short description of assay [3]: Caspase-3/7 induction in HepG2 cells by small molecules, qHTS assay (AID 1346978). Further: nearly all actives have a fitted effect of over 15% in size. In a few lines:
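Wild-type HepG2 cells (2,000/well) were settled 5 h at 37 C, 5% CO2, then exposed to compounds in DMSO for 17 h. Caspase-3/7 activity was read by luminescence 30 min after adding Caspase-Glo 3/7 reagent at room temperature.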

Assay [4] can be described thus: Caspase-3/7 induction in CHO-K1 cells by small molecules, qHTS cell viability counter screen (AID 1346979). Further: nearly all actives have a fitted effect of over 35% in size. In a few lines: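 Wild-type CHO-K1 cells were seeded at 1,500 per well, rested 5hr at 37 C, then exposed to compounds in DMSO. After 16hr, CellTiter-Fluor reagent was added and fluorescence read 1hr later as the viability measure.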
Assay [5] in a line: Caspase-3/7 induction in HepG2 cells by small molecules, qHTS cell viability counter screen (AID 1346981). Further: series mostly up to about 92 µM; nearly all actives have a fitted effect of over 30% in size. In a few lines: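 CellTiter-Fluor fluorescence measured viability in the same wells used for Caspase-Glo 3/7. HepG2 (wild type) at 2,000 cells/well were pre-incubated 5 hr, dosed, and given reagent at 16 hr, with 1 hr further at 37C.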
The target of assay [6] is Nuclear receptor subfamily 1 group I member 2 (Homo sapiens) (UniProt O75469). Nature of the assay: Human pregnane X receptor (PXR) small molecule agonists, qHTS assay (AID 1346982). Further: nearly all actives have a fitted effect of over 35% in size. Further: potency means the concentration at half of the fitted maximal effect. In short, it runs like this:
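Agonist mode: luminescence from ONE-Glo after 24 h compound exposure at 37C in HepG2 cells carrying hPXR-responsive CYP3A4 luciferase, plated in charcoal-stripped serum medium 5 h beforehand.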

The target of assay [7] is Cytochrome P450 2D6 (Homo sapiens) (UniProt P10635). The experiment in a line: Cytochrome P450 Family 2 Subfamily D Member 6 (CYP2D6) small molecule antagonists: luciferase reporter qHTS assay (AID 1671196). Further: nearly all actives have a fitted effect of over 50% in size. Further: potency means the concentration at half of the fitted maximal effect. On activity change, negative = inhibition: series mostly up to about 120 µM. In a few lines:
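CYP2D6 activity was followed as luminescence from its luciferin product after a 1 h NADPH-driven reaction at room temperature. Enzyme-substrate mix and compound were pre-incubated for 10 min, and the signal was read 20 min after adding detection reagent.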
(A reporter such as luciferase makes a cellular process visible.)

The target of assay [8] is Cytochrome P450 2C19 (Homo sapiens) (UniProt P33261). The experiment in a line: Cytochrome P450 Family 2 Subfamily C Member 19 (CYP2C19) small molecule antagonists: luciferase reporter qHTS assay (AID 1671197). Further: nearly all actives have a fitted effect of over 65% in size. Further: potency means the concentration at half of the fitted maximal effect. On activity change, negative = inhibition: series mostly up to about 120 µM. In short, it runs like this: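 First, compounds are pinned into enzyme-substrate mix and held 10 min at room temperature. Second, NADPH regeneration solution is added and plates incubate 1 h at 37C. Third, detection reagent is added and luminescence read after 20 min.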

In assay [9] the target is Voltage-gated inwardly rectifying potassium channel KCNH2 (Homo sapiens) (UniProt Q12809). Nature of the assay: Human Ether-a-go-go-Related Gene (hERG) channel small molecule antagonists: fluorescence cell-based qHTS assay (AID 1671200).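 Further: hERG-expressing U2OS cells given a thallium stimulus after FluxOR II dye loading; series mostly up to about 77 µM; nearly all actives have a fitted effect of over 50% in size.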 In a few lines: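 U2OS cells expressing the channel were plated at 1000 cells/well, incubated overnight at 37 C, then loaded with FluxOR II thallium-sensitive dye for 1 h at room temperature in the dark, with a further 10 min at room temperature before stimulation.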

Assay [10] has as its target Cytochrome P450 3A4 (Homo sapiens) (UniProt P08684). The experiment in a line: Cytochrome P450 Family 3 Subfamily A Member 4 (CYP3A4) small molecule antagonists: luciferase reporter qHTS assay (AID 1671201). Further: series mostly up to about 120 µM; nearly all actives have a fitted effect of over 50% in size. In short, it runs like this:
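P450-Glo CYP3A4 system with proluciferin substrate; compounds preincubated 10 min RT with enzyme-substrate mix, then NADPH regeneration added for 1 h RT. Detection reagent 20 min, luminescence read as relative luminescence units.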

Assay [11] is described as follows: Caspase-3/7 induction in CHO-K1 cells by small molecules, qHTS assay (AID 1346980). Further: nearly all actives have a fitted effect of over 15% in size. In short, it runs like this: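 Wild-type cells were seeded at 1,500 per well and settled 5 hr at 37 C, 5% CO2, then exposed to DMSO-dissolved compounds for 17 hr. Caspase-Glo 3/7 reagent was added, and luminescence was read after 30min at room temperature.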
Assay [12] deals with Cytochrome P450 1A2 (Homo sapiens) (UniProt P05177). The experiment in a line: Cytochrome P450 Family 1 Subfamily A Member 2 (CYP1A2) small molecule antagonists: luciferase reporter qHTS assay (AID 1671199). Further: nearly all actives have a fitted effect of over 50% in size. Further: potency means the concentration at half of the fitted maximal effect. On activity change, negative = inhibition: series mostly up to about 120 µM. In short, it runs like this:
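Luminescence from luciferin formed by CYP1A2 from a proluciferin substrate, read 20 min after detection reagent. Compound was pre-incubated 10 min with enzyme-substrate, and reaction started with NADPH regeneration solution for 1 h at room temperature; furafylline control.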

Assay [13] has as its target Cytochrome P450 2C9 (Homo sapiens) (UniProt P11712). Nature of the assay: Cytochrome P450 Family 2 Subfamily C Member 9 (CYP2C9) small molecule antagonists: luciferase reporter qHTS assay (AID 1671198). Further: nearly all actives have a fitted effect of over 50% in size. Further: potency means the concentration at half of the fitted maximal effect. On activity change, negative = inhibition: series mostly up to about 120 µM. In short, it runs like this: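 CYP2C9 activity was measured with a P450-Glo proluciferin substrate. Enzyme–substrate mix was held with compound for 10 min at room temperature, then NADPH regeneration solution was added for 1 h at 37C. Luciferin product was read as luminescence.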

The target of assay [14] is Nuclear receptor subfamily 1 group I member 2 (Homo sapiens) (UniProt O75469). The experiment in a line: CYP3A4 induction through human pregnane X receptor (PXR) by small molecules, qHTS assay (AID 1346984). Further: nearly all actives have a fitted effect of over 40% in size. In a few lines: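 Read-out is luminescence after One-Glo addition, following a 3 hr, 37C incubation with Luciferin-IPA CYP3A4 substrate (3uM final). Before that, compounds were on DPX-2 cells (HepG2 co-transfected with PXR element plus CYP3A4-promoter luciferase) for 24 hr at 37C.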

For assay [15] the target is unchanged. The experiment in a line: Human pregnane X receptor (PXR) activation by small molecules, qHTS assay (AID 1346985). Further: nearly all actives have a fitted effect of over 40% in size. In short, it runs like this: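 DPX-2 cells (HepG2 co-transfected with a PXR response element and a CYP3A4-promoter luciferase construct) were seeded at 2,000 per well, rested 5 hr at 37C, then exposed to DMSO-dissolved compounds for 24 hr. Activation was read as luciferase luminescence.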

Values without a mark were called inactive. Inconclusive results are not listed. The source made the active and inactive calls. Unless noted, the call rests on the fitted dose curve; in most records, active means well fitted curve in the direction sought with a large enough effect in the repeat runs; inconclusive means weak or mixed curves; inactive means no such curve, though single readings can be large; an effect the other way counts as inactive or inconclusive.
On the % scale 0 is the no-effect control and ±100 the full control effect.

Cytochrome P450 2C19 (Homo sapiens), sequence (P33261 whole entry, looked up): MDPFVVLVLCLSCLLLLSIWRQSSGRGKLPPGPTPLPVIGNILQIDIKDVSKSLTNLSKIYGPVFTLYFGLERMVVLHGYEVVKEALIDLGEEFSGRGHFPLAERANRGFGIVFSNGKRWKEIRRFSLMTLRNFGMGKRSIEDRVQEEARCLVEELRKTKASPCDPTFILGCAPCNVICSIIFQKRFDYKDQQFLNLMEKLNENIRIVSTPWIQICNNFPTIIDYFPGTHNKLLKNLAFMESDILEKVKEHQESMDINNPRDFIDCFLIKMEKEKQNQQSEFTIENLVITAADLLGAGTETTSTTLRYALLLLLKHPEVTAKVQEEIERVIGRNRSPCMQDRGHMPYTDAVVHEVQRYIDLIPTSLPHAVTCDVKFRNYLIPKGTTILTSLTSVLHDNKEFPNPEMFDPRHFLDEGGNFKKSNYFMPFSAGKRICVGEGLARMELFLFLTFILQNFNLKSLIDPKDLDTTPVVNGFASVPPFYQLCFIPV
Voltage-gated inwardly rectifying potassium channel KCNH2 (Homo sapiens), sequence (Q12809 whole entry, looked up): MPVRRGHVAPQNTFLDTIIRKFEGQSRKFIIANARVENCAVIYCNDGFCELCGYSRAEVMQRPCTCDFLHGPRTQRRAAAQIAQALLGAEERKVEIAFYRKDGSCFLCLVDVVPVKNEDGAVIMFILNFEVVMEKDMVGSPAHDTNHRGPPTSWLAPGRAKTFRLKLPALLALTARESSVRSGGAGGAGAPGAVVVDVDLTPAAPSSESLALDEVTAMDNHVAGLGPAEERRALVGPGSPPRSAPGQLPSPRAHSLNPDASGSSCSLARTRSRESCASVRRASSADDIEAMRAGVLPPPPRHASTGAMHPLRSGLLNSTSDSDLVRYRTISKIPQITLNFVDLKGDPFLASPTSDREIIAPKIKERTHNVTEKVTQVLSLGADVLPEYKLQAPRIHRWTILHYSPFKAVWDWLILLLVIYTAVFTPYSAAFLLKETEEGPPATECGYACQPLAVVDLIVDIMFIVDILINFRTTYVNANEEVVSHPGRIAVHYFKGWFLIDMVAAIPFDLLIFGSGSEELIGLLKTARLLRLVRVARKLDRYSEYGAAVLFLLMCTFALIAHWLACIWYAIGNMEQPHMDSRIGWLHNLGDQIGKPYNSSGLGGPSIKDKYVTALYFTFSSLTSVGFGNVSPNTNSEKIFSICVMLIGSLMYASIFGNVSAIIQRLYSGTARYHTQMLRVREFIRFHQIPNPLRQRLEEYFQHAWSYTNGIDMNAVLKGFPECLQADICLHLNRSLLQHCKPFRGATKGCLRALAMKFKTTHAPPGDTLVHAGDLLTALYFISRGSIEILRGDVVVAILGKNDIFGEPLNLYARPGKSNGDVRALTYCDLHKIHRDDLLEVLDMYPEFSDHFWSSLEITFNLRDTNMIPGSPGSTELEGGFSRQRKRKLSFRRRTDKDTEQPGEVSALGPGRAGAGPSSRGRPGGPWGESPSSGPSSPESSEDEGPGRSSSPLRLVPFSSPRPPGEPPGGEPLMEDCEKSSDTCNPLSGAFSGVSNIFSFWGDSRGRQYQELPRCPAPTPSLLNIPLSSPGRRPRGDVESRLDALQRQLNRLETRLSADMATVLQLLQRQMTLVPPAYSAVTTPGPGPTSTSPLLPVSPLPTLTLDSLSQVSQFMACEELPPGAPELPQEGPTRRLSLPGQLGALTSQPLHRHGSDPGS
Thyrotropin-releasing hormone receptor (Homo sapiens), sequence (P34981 whole entry, looked up): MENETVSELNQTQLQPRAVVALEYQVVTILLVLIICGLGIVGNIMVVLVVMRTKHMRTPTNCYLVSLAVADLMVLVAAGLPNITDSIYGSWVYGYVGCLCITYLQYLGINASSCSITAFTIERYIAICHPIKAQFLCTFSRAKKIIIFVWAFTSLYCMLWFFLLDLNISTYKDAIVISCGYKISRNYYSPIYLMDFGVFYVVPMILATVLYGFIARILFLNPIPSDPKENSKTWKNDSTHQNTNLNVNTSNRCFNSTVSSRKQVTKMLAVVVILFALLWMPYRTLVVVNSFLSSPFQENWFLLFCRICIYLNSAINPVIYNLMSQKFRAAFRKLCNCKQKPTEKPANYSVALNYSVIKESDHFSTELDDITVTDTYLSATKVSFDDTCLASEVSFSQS
Cytochrome P450 3A4 (Homo sapiens), sequence (P08684 whole entry, looked up): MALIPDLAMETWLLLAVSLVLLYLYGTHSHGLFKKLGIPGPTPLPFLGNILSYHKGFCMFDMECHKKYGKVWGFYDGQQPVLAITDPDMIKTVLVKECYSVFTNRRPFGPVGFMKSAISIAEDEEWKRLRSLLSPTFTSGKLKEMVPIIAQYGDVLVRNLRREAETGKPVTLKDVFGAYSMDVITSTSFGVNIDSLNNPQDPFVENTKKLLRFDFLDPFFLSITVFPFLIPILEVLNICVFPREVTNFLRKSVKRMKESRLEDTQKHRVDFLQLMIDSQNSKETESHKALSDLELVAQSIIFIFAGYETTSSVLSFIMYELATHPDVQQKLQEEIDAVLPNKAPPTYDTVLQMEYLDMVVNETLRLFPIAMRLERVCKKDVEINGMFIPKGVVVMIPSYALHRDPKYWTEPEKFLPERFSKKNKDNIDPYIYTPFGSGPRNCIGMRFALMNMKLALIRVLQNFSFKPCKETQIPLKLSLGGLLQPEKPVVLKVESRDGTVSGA
Nuclear receptor subfamily 1 group I member 2 (Homo sapiens), sequence (O75469 whole entry, looked up): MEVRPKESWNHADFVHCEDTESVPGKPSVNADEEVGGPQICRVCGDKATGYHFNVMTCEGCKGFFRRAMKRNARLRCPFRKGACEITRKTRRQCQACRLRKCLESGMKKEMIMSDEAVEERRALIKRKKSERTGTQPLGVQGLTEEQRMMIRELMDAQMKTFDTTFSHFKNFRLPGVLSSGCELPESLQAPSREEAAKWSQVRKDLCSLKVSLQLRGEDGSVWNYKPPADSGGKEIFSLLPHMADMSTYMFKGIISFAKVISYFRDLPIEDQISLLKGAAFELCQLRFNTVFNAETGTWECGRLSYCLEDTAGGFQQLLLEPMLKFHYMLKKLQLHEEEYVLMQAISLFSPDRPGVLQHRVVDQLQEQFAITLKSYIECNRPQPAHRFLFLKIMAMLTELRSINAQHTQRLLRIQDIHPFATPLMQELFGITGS
Cytochrome P450 2C9 (Homo sapiens), sequence (P11712 whole entry, looked up): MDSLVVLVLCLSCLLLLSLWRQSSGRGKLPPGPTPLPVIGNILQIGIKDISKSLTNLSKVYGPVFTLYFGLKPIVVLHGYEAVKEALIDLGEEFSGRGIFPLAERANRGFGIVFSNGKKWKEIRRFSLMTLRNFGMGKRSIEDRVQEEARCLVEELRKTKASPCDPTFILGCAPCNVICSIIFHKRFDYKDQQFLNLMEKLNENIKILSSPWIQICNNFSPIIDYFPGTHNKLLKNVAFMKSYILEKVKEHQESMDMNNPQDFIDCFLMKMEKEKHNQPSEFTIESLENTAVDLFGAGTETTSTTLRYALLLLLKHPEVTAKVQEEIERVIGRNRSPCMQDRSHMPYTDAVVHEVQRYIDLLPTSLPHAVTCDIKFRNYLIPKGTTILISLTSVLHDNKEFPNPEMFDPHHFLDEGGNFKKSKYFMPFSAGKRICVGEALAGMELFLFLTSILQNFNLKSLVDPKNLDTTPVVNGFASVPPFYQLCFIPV
Cytochrome P450 2D6 (Homo sapiens), sequence (P10635 whole entry, looked up): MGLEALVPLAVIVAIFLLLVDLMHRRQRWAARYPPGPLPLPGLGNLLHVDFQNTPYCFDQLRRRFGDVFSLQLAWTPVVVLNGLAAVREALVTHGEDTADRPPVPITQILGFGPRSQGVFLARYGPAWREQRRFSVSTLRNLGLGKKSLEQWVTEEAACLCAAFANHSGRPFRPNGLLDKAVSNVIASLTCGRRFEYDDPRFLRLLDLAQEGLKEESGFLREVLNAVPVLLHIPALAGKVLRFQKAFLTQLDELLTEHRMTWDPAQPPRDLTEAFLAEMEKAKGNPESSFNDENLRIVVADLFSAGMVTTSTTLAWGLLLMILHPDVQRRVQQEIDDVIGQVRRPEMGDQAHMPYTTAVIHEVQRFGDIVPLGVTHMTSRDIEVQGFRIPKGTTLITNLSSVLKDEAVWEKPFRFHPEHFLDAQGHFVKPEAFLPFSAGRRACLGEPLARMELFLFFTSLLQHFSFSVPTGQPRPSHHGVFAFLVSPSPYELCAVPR
Cytochrome P450 1A2 (Homo sapiens), sequence (P05177 whole entry, looked up): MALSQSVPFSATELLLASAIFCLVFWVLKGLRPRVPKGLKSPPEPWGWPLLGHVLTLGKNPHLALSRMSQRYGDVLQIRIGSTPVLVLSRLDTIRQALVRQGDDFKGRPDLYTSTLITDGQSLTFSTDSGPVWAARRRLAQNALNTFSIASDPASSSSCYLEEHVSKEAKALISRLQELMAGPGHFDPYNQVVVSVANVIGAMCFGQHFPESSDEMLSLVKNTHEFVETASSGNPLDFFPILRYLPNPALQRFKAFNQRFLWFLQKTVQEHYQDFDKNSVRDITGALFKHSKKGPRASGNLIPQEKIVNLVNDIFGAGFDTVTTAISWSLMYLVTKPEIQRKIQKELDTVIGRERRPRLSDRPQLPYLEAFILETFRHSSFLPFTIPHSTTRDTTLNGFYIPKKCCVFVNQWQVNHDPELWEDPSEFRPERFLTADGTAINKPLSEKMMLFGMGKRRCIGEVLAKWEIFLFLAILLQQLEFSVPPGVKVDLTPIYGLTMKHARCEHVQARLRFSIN

Consider `C1COCCO1`, for which the outcome in assay [1], in [3] and in [5] was inactive. For the same compound, the Potency result in [2], in assay [4], in assay [6], in assay [7], in [9] and in assay [10] was “inactive” throughout. Also, in assay [8], the Potency was 36.4 µM (active).

`CC(=O)O[C@H](CC(=O)[O-])C[N+](C)(C)C`: the result in [1], in assay [3], in assay [11] and in [5] was inactive. The Potency result in assay [2], in [4] and in [9] was “inactive” in each case.

As for `C#CC(O)C(CC)CCCC` (centres undefined), the outcome in assay [1], in assay [3], in assay [11] and in [5] was inactive. Besides, the Potency result in assay [2], in assay [4], in [7], in [12] and in [9] was “inactive” throughout.

`Nc1ccc2cc(S(=O)(=O)O)ccc2c1`: the compound was called inactive in assay [1], in [3], in [11] and in assay [5]. Also, the Potency entry in assay [2], in assay [4], in [9] and in [10] was “inactive” in each case. For the same compound, the Potency is 39.9 µM (active) in assay [7], 39.9 µM (active) in [8] and 50.2 µM (active) in assay [13].

`CC/C=C\CCCCO`: the result in assay [1], in assay [3], in assay [11] and in assay [5] was inactive. Also, the Potency result in assay [2], in assay [4], in assay [7], in assay [8], in assay [12] and in [9] was “inactive” in each case. Also, the Potency result in assay [10] was “inactive”.

`C=C(C)C(=O)OCCCCCCCCCCCCCCCCCC`: the figures for the activation in [1] and in assay [6] were -0.148% [at 11.8 µM] and -0.119% [at 19 µM], respectively. The activity change, negative = cytotoxicity in [2] was -1.38% [at 19 µM]; in [4], -0.104% [at 19 µM]; in [5] it was -0.0917% [at 19 µM]. Moreover, the caspase activation in [3] was -1.69% [at 19 µM]. The activity change, negative = inhibition in [7] is 2.34% [at 23.6 µM]; in assay [8], -16.6% [at 23.6 µM]; in [13], -1.15% [at 23.6 µM]; in assay [9], -0.193% [at 15.8 µM]; in [10], 2.34% [at 23.6 µM]. The Potency result in assay [12] was “inactive”.

Turning to `C=CC(=O)N1CCOCC1`, the outcome in assay [1], in assay [3], in [11] and in [5] was inactive. The Potency entry in assay [2], in assay [4], in assay [13], in assay [9] and in assay [10] was “inactive” each time. Also, the Potency in assay [8] was 35.6 µM (active).

As to `C=C(C)C1CC=C(C)C(O)C1` (centres undefined), the compound was classed as inactive in assay [1], in [3] and in assay [5]. The Potency entry in assay [2], in [4], in assay [7], in [8], in assay [13] and in assay [9] was “inactive” each time. Moreover, the Potency entry in [10] was “inactive”. In addition, the Potency was 48.8 µM (active) in [6] and 40.1 µM (active) in assay [12].

`OCCN1C[C@H](O)[C@@H](O)[C@H](O)[C@H]1CO`: the result in assay [1], in [3] and in assay [5] was inactive. Besides, the Potency entry in assay [2], in assay [4], in assay [6], in assay [14], in assay [15] and in assay [7] was “inactive” each time. The Potency result in assay [13], in assay [12], in [9] and in assay [10] was “inactive” in each case.

Regarding `CCCc1ccccc1O`, the outcome in [1], in assay [3] and in assay [11] was inactive. The Potency entry in assay [2], in [4], in assay [6], in [7], in assay [8] and in [10] was “inactive” each time.
